# Laboratory results as given in PubChem BioAssay.
# Where “and” joins values, the source holds several entries; their conditions need not be identical. Identical values can stand only once. Calls of active or inactive are those of the source.
# What was measured:
# [1] = test system: Plasmodium falciparum Sir2 (PF13_0152, Sir2A); experiment: Plasmodium falciparum Sir2A binding compounds – biochemical, small-molecule microarray, 635 nm fluorescence, primary screen (AID 1098); conditions: fluorescence 635 nm, higher = more signal;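 also: score merges spot fluorescence intensity with its signal-to-noise ratio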
# [2] = probe aDKK1 binding to arrayed compounds – biochemical, biotinylated probe, 635/667 nm fluorescence, primary screen (AID 1099); conditions: small-molecule microarray, higher = more signal;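 also: score merges 667nm spot fluorescence with signal to noise across triplicate slides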
# [3] = probe aCHRDL2 binding to arrayed compounds – biochemical, biotinylated probe, 635/667 nm fluorescence, primary screen (AID 1100); conditions: small-molecule microarray, higher = more signal
# [4] = change in splice reporter luminescence, either direction, cell-based, HEK293, spliceosome inhibition project, primary screen (AID 1101); conditions: HEK293 splicing luciferase reporter, 24 h, higher = more signal, called active from +8 up or from −8 down;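 also: HEK293 cells carrying a splicing-competent luciferase reporter gene; test concentration not given here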
# [5] = molecular target: Fibroblast growth factor 10 (Homo sapiens) (UniProt O15520); experiment: compounds binding fibroblast growth factor 10 – biochemical, small-molecule microarray, 635 nm fluorescence, primary screen (AID 1102); conditions: FGF10 binding, fluorescence 635 nm, higher = more signal
# Sequence of Fibroblast growth factor 10 (Homo sapiens) (O15520 whole entry, looked up): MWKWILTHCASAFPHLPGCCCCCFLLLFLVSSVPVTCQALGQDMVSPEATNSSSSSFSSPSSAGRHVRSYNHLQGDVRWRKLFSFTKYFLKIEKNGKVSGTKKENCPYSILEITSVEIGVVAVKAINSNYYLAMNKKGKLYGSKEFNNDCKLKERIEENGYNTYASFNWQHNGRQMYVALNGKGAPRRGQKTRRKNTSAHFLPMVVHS
# [6] = test system: glycogen synthase kinase-3 (GSK3A per assay name; protocol says GSK3B); experiment: compounds binding glycogen synthase kinase-3 – biochemical, small-molecule microarray, 635 nm fluorescence, GSK3A, primary screen (AID 1103); conditions: fluorescence 635 nm, higher = more signal; also: the record names both GSK3A and GSK3B
# [7] = molecular target: Epidermal growth factor receptor (Homo sapiens) (UniProt P00533); experiment: compounds binding epidermal growth factor receptor – biochemical, small-molecule microarray, 635 nm fluorescence, primary screen (AID 1104); conditions: EGFR binding, higher = more signal;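 also: score merges 667 nm emission intensity with spot signal to noise over triplicate slides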
# Sequence of Epidermal growth factor receptor (Homo sapiens) (P00533 whole entry, looked up): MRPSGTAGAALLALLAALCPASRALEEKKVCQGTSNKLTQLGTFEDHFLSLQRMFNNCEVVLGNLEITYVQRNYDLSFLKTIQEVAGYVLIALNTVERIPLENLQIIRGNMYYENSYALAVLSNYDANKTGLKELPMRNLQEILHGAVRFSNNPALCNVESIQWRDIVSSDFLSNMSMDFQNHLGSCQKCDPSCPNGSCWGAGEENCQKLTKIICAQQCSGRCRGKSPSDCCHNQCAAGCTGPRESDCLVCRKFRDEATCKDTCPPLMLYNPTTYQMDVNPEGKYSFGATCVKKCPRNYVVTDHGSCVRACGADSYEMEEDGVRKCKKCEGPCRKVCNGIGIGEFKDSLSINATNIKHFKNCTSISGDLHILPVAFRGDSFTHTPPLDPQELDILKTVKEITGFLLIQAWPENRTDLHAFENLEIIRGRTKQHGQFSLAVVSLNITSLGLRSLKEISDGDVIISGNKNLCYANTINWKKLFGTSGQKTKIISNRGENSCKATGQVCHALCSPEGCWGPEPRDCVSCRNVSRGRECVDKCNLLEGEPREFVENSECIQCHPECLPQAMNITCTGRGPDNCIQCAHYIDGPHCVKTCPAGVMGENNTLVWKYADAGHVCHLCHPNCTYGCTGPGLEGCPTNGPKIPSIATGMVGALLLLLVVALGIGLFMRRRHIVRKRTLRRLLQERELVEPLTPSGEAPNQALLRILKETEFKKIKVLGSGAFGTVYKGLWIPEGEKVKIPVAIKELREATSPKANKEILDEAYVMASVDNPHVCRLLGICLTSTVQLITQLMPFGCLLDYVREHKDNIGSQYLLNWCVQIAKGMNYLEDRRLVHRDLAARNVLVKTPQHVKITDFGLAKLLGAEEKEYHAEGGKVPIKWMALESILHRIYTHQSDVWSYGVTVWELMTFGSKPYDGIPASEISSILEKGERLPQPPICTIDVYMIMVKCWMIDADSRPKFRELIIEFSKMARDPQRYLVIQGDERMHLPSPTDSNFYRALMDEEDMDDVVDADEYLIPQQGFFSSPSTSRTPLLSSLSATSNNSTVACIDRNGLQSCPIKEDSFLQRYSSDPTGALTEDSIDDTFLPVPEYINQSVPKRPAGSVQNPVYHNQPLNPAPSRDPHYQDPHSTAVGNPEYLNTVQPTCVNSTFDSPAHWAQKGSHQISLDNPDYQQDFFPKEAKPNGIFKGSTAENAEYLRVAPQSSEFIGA
# [8] = molecular target: Follistatin-related protein 3 (Homo sapiens) (UniProt O95633); experiment: compounds binding follistatin-related protein 3 – biochemical, small-molecule microarray, 635 nm fluorescence, primary screen (AID 1105); conditions: FSTL3 binding, higher = more signal;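 also: score merges emission near 667 nm and signal to noise per printed spot across three slides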
# Sequence of Follistatin-related protein 3 (Homo sapiens) (O95633 whole entry, looked up): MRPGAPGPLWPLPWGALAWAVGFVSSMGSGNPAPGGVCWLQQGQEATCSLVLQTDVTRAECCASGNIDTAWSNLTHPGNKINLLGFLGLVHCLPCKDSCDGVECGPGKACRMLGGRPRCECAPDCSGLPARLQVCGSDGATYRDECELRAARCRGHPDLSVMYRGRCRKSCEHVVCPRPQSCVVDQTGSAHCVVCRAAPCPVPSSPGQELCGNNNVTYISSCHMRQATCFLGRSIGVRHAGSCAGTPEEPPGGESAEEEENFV
# [9] = molecular target: Dickkopf-related protein 1 (Homo sapiens) (UniProt O94907); experiment: small molecules binding DKK1 protein – biochemical, small-molecule microarray, 635 nm fluorescence scan, primary screen (AID 1106); conditions: higher = more signal;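 also: score merges emission near 667 nm with signal to noise over three replicate slides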
# Sequence of Dickkopf-related protein 1 (Homo sapiens) (O94907 whole entry, looked up): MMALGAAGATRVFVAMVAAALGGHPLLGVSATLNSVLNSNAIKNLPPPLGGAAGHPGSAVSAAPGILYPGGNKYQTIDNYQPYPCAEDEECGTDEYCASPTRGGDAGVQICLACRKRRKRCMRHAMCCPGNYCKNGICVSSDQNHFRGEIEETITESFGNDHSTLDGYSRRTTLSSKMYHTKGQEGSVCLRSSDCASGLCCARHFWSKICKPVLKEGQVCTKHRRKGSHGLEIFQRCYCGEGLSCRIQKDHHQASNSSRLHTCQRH
# [10] = test system: Inhibin beta A chain (activin A); experiment: small molecules binding activin A – biochemical, small-molecule microarray, 635 nm fluorescence scan, primary screen (AID 1107); conditions: INHBA, higher = more signal;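 also: mouse activin A protein probed at 4.33 µg/mL on printed slides; score merges bound-protein fluorescence near 667 nm with spot signal-to-noise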
# [11] = test system: Human papillomavirus type 1a protein E7 (residues 44-93); experiment: small molecules binding HPV E7 44-93 – biochemical, small-molecule microarray, residues 44-93, 635 nm fluorescence, primary screen (AID 1108); conditions: fluorescence 635 nm, higher = more signal;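 also: E7 fragment applied at 1 µg/mL in TBST for 1 h at 4 C; score combines spot fluorescence with its signal to noise ratio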
# [12] = hepatitis C replication reporter changes, two-sided – Huh7 cells, luciferase reporter, HCV replication inhibitor project, primary screen (AID 1109); conditions: Huh7 HCV replicon luciferase reporter, 48 h; higher = more signal;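 also: huh7 hepatoma cells harbouring a luciferase neomycin HCV replicon reporter; luciferase luminescence as measure of HCV replicon replication; test concentration not given here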
# [13] = molecular target: Left-right determination factor 2 (Homo sapiens) (UniProt O00292); experiment: small molecules binding LEFTY2 protein – biochemical, small-molecule microarray, 635 nm fluorescence scan, primary screen (AID 1110); conditions: higher = more signal
# Sequence of Left-right determination factor 2 (Homo sapiens) (O00292 whole entry, looked up): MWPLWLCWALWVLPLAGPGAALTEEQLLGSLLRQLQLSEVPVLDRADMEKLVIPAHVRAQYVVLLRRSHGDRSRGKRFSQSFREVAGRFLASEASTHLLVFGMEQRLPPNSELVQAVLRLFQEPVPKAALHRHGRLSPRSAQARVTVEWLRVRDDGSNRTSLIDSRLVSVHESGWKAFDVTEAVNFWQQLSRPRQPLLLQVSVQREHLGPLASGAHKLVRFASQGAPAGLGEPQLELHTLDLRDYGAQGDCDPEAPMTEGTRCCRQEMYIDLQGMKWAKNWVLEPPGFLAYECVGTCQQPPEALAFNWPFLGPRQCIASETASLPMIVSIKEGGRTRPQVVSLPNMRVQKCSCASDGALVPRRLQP
# [14] = molecular target: Calmodulin-1 (Homo sapiens) (UniProt P0DP23); experiment: small molecules binding calmodulin-1 with EGTA – biochemical, small-molecule microarray, Cy5-labelled CALM1, profiling panel (AID 1111); conditions: Cy5-CALM1 binding fluorescence, higher = more signal;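 also: labelled calmodulin applied in Tris saline Tween buffer holding calcium plus EGTA and DTT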
# [15] = molecular target: Calmodulin-1 (Homo sapiens) (UniProt P0DP23); experiment: small molecules binding Ca-loaded calmodulin-1 – biochemical, small-molecule microarray, Cy5-labelled CALM1, plus calcium, artefact control for SMM control-protein annotation, profiling panel (AID 1112); conditions: Cy5-CALM1 binding fluorescence, higher = more signal;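 also: score merges spot fluorescence with signal to noise from triplicate slides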
# [16] = probe aWnt5a binding to arrayed compounds – biochemical, biotinylated probe, 635/667 nm fluorescence, primary screen (AID 1113); conditions: small-molecule microarray, higher = more signal;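 also: score merges 667 nm fluorescence intensity with signal-to-noise per printed feature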
# [17] = probe aShh binding to arrayed compounds – biochemical, biotinylated probe, 635/667 nm fluorescence, primary screen (AID 1114); conditions: small-molecule microarray, higher = more signal;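 also: probe is biotin-labelled aShh protein from a stem cell growth factor screen; measures binding of labelled protein to compounds printed on the slide; score merges feature fluorescence at 667 nm with signal-to-noise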
# [18] = probe aNog binding to arrayed compounds – biochemical, biotinylated probe, 635/667 nm fluorescence, primary screen (AID 1115); conditions: small-molecule microarray, higher = more signal;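 also: probe is biotinylated aNog protein used at 0.15 µg/mL for 1 h at 4 C; z-score combines 667 nm fluorescence of each spot with its signal to noise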
# [19] = molecular target: Torsin-1A-interacting protein 1 (Homo sapiens) (UniProt Q5JTV8); experiment: compound microarray binding of lysate hLAP1 – cell lysate, small-molecule microarray, COS7 lysate, 635/667 nm fluorescence, primary screen (AID 1116); conditions: 635 nm fluorescence, higher = more signal
# Sequence of Torsin-1A-interacting protein 1 (Homo sapiens) (Q5JTV8 whole entry, looked up): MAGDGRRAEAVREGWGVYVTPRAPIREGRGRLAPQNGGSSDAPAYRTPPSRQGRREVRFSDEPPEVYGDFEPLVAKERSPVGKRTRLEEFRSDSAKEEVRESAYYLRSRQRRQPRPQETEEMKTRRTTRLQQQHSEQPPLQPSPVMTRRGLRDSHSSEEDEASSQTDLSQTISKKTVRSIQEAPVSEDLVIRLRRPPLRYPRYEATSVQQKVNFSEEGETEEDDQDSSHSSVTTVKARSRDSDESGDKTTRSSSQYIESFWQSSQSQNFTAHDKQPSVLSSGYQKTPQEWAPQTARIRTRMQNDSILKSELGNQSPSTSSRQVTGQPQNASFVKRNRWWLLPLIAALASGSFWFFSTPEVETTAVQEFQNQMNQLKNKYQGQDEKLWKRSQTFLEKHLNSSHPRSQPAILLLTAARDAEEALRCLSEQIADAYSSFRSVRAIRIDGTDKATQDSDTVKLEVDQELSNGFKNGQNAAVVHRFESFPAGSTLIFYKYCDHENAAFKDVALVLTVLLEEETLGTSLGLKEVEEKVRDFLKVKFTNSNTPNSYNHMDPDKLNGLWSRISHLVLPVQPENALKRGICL
# [20] = molecular target: Alpha-bungarotoxin (Bungarus multicinctus) (UniProt P60615); experiment: compounds binding labelled alpha-BTX control protein – biochemical, small-molecule microarray, Alexa647 label, 635/667 nm fluorescence, artefact control for SMM control protein annotation, profiling panel (AID 1117); conditions: alpha-BTX-A647 binding fluorescence, higher = more signal
# Sequence of Alpha-bungarotoxin (Bungarus multicinctus) (P60615 whole entry, looked up): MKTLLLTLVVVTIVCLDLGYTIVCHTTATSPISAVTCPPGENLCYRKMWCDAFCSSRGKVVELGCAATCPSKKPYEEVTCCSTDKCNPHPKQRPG
SMILES,composite z-score [1],composite z-score [2],composite z-score [3],z-score [4],composite z-score [5],composite z-score [6],composite z-score [7],composite z-score [8],composite z-score [9],composite z-score [10],composite z-score [11],z-score [12],composite z-score [13],composite z-score [14],composite z-score [15],composite z-score [16],composite z-score [17],composite z-score [18],composite z-score [19],composite z-score [20]
Cc1ccc(S(=O)(=O)N[C@@H]2COC(=O)CC=C[C@@H](C)[C@@H]3C=C[C@H](O)[C@@H](COC(=O)CC=C[C@H]2C)O3)cc1,0.527 and 0.241,-0.553 and -0.331,-1.15 and -0.466,-0.371 (inactive) and -1.35 (inactive),0.606 and 0.174,0.126 and 0.233,0.884 and 0.383,1.08 and 0.451,1.13 and 0.389,1.03 and -0.134,-0.813 and -0.0304,-0.606 and -1.32,1.21 and 0.343,-0.657 and -0.267,-1.1 and -0.778,-0.172 and -0.0044,-0.0977 and -0.0035,-0.0965 and -0.116,0.11 and 0.433,-0.268 and 0.391
C=CCN(CCCCC)C(=O)C1N(CCCCCCO)C(=O)C2C(C(=O)O)C3C=CC21O3 (stereo not given),1.34 and 1.33,-0.3 and -0.257,0.933 and 0.677,-0.372 (inactive) and 0.305 (inactive),-1.23 and -1.99,-0.699 and -1.32,-1.76 and -2.1,-2.21 and -0.897,-3.08 and -2.95,-0.194 and -1.46,-0.37 and -0.151,-0.415 and -0.545,-0.978 and -2.49,-1.53 and -0.747,-0.155 and 0.379,-0.256 and -0.258,-0.0626 and -0.156,-0.0784 and -0.208,0.257 and -1.03,-1.31 and -1.22
CO[C@@H]1COC(=O)CC=C[C@H](C)[C@@H](NS(=O)(=O)c2ccc(C)cc2)COC(=O)CC=C[C@@H]1C,0.462 and 1.72,-0.378 and -0.3,-0.823 and -0.867,-0.338 (inactive) and -0.57 (inactive),0.819 and 0.365,0.875 and 0.415,0.858 and 0.943,1.32 and 1.4,0.597 and 1.3,-0.113 and 1.32,0.494 and -1.3,-1.06 and -1.76,0.687 and 0.845,-0.653 and -0.748,-1.02 and -1.12,-0.101 and -0.126,0.0121 and -0.156,-0.23 and -0.289,0.149 and 0.483,1.15 and -0.0808
C=CCN(CCCC)C(=O)C1N(c2ccc(CCO)cc2)C(=O)C2C(C(=O)O)C3C=CC21O3 (stereo not given),-1.39 and 1.08,-0.112 and -0.229,0.354 and 1.07,-0.378 (inactive) and 0.182 (inactive),-1.48 and -1.93,-1.54 and -1.22,-1.51 and -2.06,-1.76 and -2.15,-2.31 and -3.32,-1.59 and -3.61,-2.07 and -0.32,-0.213 and 1.02,-2.86 and -4.53,-0.828 and -1.3,0.33 and 0.554,-0.221 and -0.296,0.0796 and 0.292,-0.265 and -0.565,-0.994 and -1,-0.577 and -1.86
C=CCN(CCCC)C(=O)C1N(CCOCCO)C(=O)C2C(C(=O)O)C3C=CC21O3 (stereo not given),1.46 and 0.591,-0.0203 and -0.336,1.02 and 0.53,0.391 (inactive) and 0.915 (inactive),-1.38 and -1.65,-1.47 and -1.21,-1.89 and -1.27,-1.5 and -2.25,-3.09 and -1.87,-3.45 and -2.19,-0.0707 and -0.913,0.367 and 0.91,-2.91 and -1.58,-0.794 and -0.296,-0.0435 and 0.108,-0.256 and -0.287,-0.138,-0.216 and -0.352,1.59 and -0.819,-1.59 and -0.552
C[N+](C)(C)CCCCCCNC(=O)[C@H]1C[C@H]2C(=O)N[C@@H](CCCC[N+](C)(C)C)C(=O)N2[C@H]1c1ccc(O)cc1,0.819 and 1.44,-0.359 and -0.0843,-0.304 and 0.224,-0.616 (inactive) and -0.146 (inactive),0.508 and -0.456,-0.253 and -0.528,0.28 and -0.409,0.41 and -0.414,0.867 and 0.455,0.469 and 1.16,-0.113 and 0.0498,-0.0901 and 0.0595,0.633 and -0.0601,-0.616 and -0.416,-0.452 and -1.03,-0.13 and -0.14,-0.124 and 0.0326,0.0637 and -0.303,-0.0201 and -0.413,1.02 and -1.54
CO[C@@H]1COC(=O)[C@H](Cc2ccccc2)NC(=O)CC=C[C@@H](C)[C@H](OC)COC(=O)[C@@H](C)NC(=O)CC=C[C@H]1C,1.58 and 0.899,-0.447 and -0.987,-1.06 and -1.37,-1.14 (inactive) and -1.29 (inactive),0.497 and 0.956,1.07 and 0.496,0.882 and 0.64,1.29 and 0.876,0.696 and 1.67,1.42 and 0.336,0.946 and 0.026,-0.198 and 0.903,0.79 and 0.972,-0.913 and -0.79,-1.89 and -1.85,-0.1 and -0.22,-0.362 and -0.102,-0.201 and -0.278,0.596 and -0.19,-0.527 and -0.862
Cc1cc2c(nc1C)CCCN2CC(O)CN1CCCc2nc(-c3ccc(Br)cc3)ccc21 (stereo not given),1.16 and 0.822,0.116 and 1.46,0.334 and 0.608,-0.605 (inactive) and -0.58 (inactive),1.21 and 1.31,1.29 and 1.14,0.852 and 1.05,1.43 and 1.25,1.06 and 1.08,1.33 and 1.31,1.32 and 1.19,-1.3 and -2.09,0.917 and 0.75,0.645 and 1.01,-0.0329 and 0.151,0.361 and 0.499,0.641 and 1.58,0.676 and 1.1,0.126 and 1.1,1.92 and 2.78
C=CC[C@H](O)c1ccc(OCCO)cc1,0.142 and -0.925,0.203 and -0.308,0.777 and 0.484,0.296 (inactive) and 2.7 (inactive),-0.603 and -0.328,-0.92 and -2.17,-0.883 and -0.455,-0.382 and -0.0904,-1.06 and -0.251,0.149 and 0.677,-0.664 and -3.44,-0.921 and 0.924,-0.774 and -0.827,-1.14 and -0.814,0.237 and 0.234,-0.176 and -0.139,-0.221 and -0.288,-0.0144 and 0.419,-0.24 and -1.3,2.4 and -0.101
COC(=O)[C@@]1(Cc2ccccc2)[C@H]2c3cc(C(=O)N(C)C)n(Cc4ccc(C)c(F)c4F)c3C[C@H]2CN1C(=O)c1ccccc1,1.07 and 0.37,1.39 and 0.861,1.31 and 1.05,-2.38 (inactive) and -2.61 (inactive),0.365 and 1.01,0.22 and 1.32,-0.542 and 0.652,-0.0958 and 1.42,-1.07 and 0.472,0.885 and 1.09,1.41 and 1.38,-3.76 and -2.08,-0.301 and 0.288,1.46 and 2.22,0.818 and 1.11,0.208 and 0.822,1.91 and -0.279,0.782 and 0.365,2.24 and 0.536,0.226 and 1.1
CON(C)C(=O)c1nnc2c3ccccc3n(S(=O)(=O)c3ccc(C)cc3)c2n1,0.478 and 0.658,-0.0748 and 0.249,-0.487 and -0.75,0.317 (inactive) and 0.807 (inactive),0.638 and 0.746,0.67 and 1.25,0.484 and 0.58,0.476 and 1.02,0.614 and 0.551,0.454 and 0.688,0.652 and 1.1,1.78 and 1.38,0.755 and 0.321,0.761 and -0.142,-0.318 and -1.11,-0.0748 and -0.006,-0.223 and 0.0022,-0.373 and 0.0369,0.637 and 0.223,0.787 and 0.219
